High-throughput results as filed in PubChem BioAssay.
Compounds with a hit are over-represented: about 6.7% of the library has one in this group of screens.
T cruzi growth = T. cruzi intracellular proliferation inhibitors, primary screen, cell-based, beta-gal Tulahuen parasites, NIH3T3 host, luminescence. 77,000 tested, 5.9% active. T. cruzi beta-gal in NIH3T3, GalScreen luminescence, 90 h. inhibition, % at 8.34 µM;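 active = mean inhibition above about 93%, with at least 55% of replicates each passing it, limit read from the data, passing the limit was not always enough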
C diff growth = C. difficile growth inhibitors, primary screen, HTS; AID 1259249, 2017; growth activity, negative = inhibition, % at 16 µg/mL (by protocol); 86,000 tested, 0.25% active; Clostridium difficile clinical isolate growth, OD600, 24 h; active compounds read low;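 active = mean growth activity at or below -80% and every replicate also at or below -80%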;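 note: 0% = DMSO wells and -100% = levofloxacin 16 µg/mL wells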
Pf Dd2 inh = P. falciparum Dd2 growth inhibitors, primary screen, SYBR Green fluorescence, single dose replicates; 72 h; active compounds read low; activity change, % at 10 µM; 94,000 tested, 2.3% active; AID 1159554, 2015; in the data active = activity change below about -80%
Active calls of the source: *; x = no result shown.

SMILES | T cruzi growth | C diff growth | Pf Dd2 inh
C[C@@H]1CN([C@H](C)CO)C(=O)c2c(c3ccccc3n2C)-c2ccccc2CO[C@@H]1CN(C)Cc1cccc(O)c1 | x | -6 | -88*
COc1ccccc1NC(=O)N1CCCCN2[C@@H](CO)[C@H](c3ccc(C#CC4CC4)cc3)[C@@H]2C1 | x | 29 | -79
Cc1ccc(-c2cnc3c(c2)C(=O)N([C@H](C)CO)C[C@@H](C)[C@H](CN(C)Cc2ccccc2F)O3)cc1 | 86 | -4 | -13
CCCNC(=O)N1[C@@H](CO)[C@@H](c2ccccc2)C12CN(C(=O)CC1CC1)C2 | x | -10 | 7
C[C@@H]1CCCCO[C@@H](CN(C)S(=O)(=O)c2ccc(Cl)cc2)[C@H](C)CN([C@H](C)CO)C(=O)c2cc(NS(=O)(=O)c3ccc(Cl)cc3)ccc2O1 | 62 | 1 | -62
CC(C)C(=O)Nc1ccc2c(c1)C(=O)N(C)[C@H]1CC[C@H](CC(=O)N[C@@H](C)c3ccccc3)O[C@H]1CO2 | -4 | -1 | 9
C[C@H]1CN([C@@H](C)CO)C(=O)c2cccc(NC(=O)c3nc4ccccc4s3)c2O[C@@H]1CN(C)C(=O)Nc1cccc2ccccc12 | 14 | x | -76
C[C@@H]1CN([C@@H](C)CO)C(=O)c2cc(NS(C)(=O)=O)ccc2O[C@@H](C)CCCCO[C@@H]1CN(C)C(=O)Nc1ccc(F)cc1 | 31 | 12 | -3
O=C1CN(Cc2ccc(F)cc2)C[C@@H]2[C@@H](c3ccc(Br)cc3)[C@H](CO)N12 | x | 4 | -87*
CCNC(=O)[C@H]1[C@H](CO)[C@H]2Cn3c(ccc(-c4ccccc4)c3=O)[C@H]2N1Cc1ccccc1 | 52 | -1 | -32
COCC(=O)N1[C@H](CO)[C@H](c2ccccc2)C12CN(C(=O)c1cccc(F)c1)C2 | x | -5 | 27
C[C@@H]1CN([C@H](C)CO)C(=O)c2cccc(NS(=O)(=O)c3ccc(F)cc3)c2O[C@@H]1CN(C)Cc1ccc(C(=O)Nc2ccccc2N)cc1 | 94 | 9 | -86*
COCC(=O)Nc1ccc2c(c1)C(=O)N(C)C[C@@H](OC)[C@H](C)CN(Cc1ccncc1)[C@H](C)CO2 | -43 | x | 17
Cc1ccc(S(=O)(=O)N(C)C[C@H]2OCc3ccccc3-c3c(n(C)c4ccccc34)C(=O)N([C@@H](C)CO)C[C@H]2C)cc1 | 47 | x | -86*
C[C@@H]1CN([C@H](C)CO)C(=O)c2cccc(NC(=O)C3CCCCC3)c2O[C@H]1CN(C)C(=O)Nc1ccc(F)cc1 | -7 | 2 | -6
C[C@@H]1CCCCO[C@@H](CN(C)CC2CCCCC2)[C@@H](C)CN([C@H](C)CO)C(=O)c2cc(NC(=O)CCC(F)(F)F)ccc2O1 | 13 | 5 | 8
C[C@H]1CN([C@@H](C)CO)C(=O)c2cc(NS(=O)(=O)c3ccccc3)ccc2O[C@H]1CN(C)Cc1ccc(C(=O)Nc2ccccc2N)cc1 | 22 | 19 | -29
C[C@@H]1CN([C@H](C)CO)S(=O)(=O)c2ccc(/C=C/c3ccccc3)cc2O[C@@H]1CN(C)C(=O)c1ccncc1 | 13 | -14 | 8
C[C@H]1CN([C@@H](C)CO)C(=O)c2cccc(NS(=O)(=O)c3ccc(F)cc3)c2O[C@H]1CN(C)Cc1ccc(Cl)c(Cl)c1 | 53 | 7 | -82*
N#C[C@H]1[C@H](c2ccc(-c3ccccc3)cc2)[C@H](CO)N1C(=O)Cc1ccccc1 | 76 | 2 | -7
CC(=O)N(C)C[C@@H]1Oc2cc(C#CC3CCCCC3)ccc2S(=O)(=O)N([C@@H](C)CO)C[C@H]1C | 84 | -21 | -52
N#C[C@H]1[C@@H](c2ccc(C#CC3CCCC3)cc2)[C@@H](CO)N1S(=O)(=O)Cc1ccccc1 | 89 | -13 | -89*
COc1ccc2c3c(n(C)c2c1)[C@H](CO)N(Cc1ccccc1OC)CC31CN(CC2CCOCC2)C1 | x | 7 | -89*
C[C@@H]1CN([C@@H](C)CO)C(=O)c2cc(NC(=O)c3ccccc3)ccc2O[C@@H](C)CCCCO[C@H]1CN(C)S(=O)(=O)c1ccc(Cl)cc1 | 65 | 3 | -84*
O=C(C[C@H]1CC[C@@H](NC(=O)C2CC2)[C@@H](CO)O1)NC1CCC1 | -11 | x | 21
SMILES | T cruzi growth | C diff growth | Pf Dd2 inh
COc1ccccc1NC(=O)N1CCCCN2[C@@H](CO)[C@@H](c3ccc(-c4cccc(C)c4)cc3)[C@@H]2C1 | 69 | -80* | -83*
COc1ccccc1CNC(=O)C[C@@H]1C[C@@H]2c3cc(NC(=O)Nc4ccccc4F)ccc3O[C@@H]2[C@@H](CO)O1 | 11 | -1 | -41
COc1ccc(C(=O)Nc2ccc3c(c2)C(=O)N(C)C[C@H](OC)[C@@H](C)CN(C)[C@H](C)CO3)cc1 | 7 | 1 | 45
CC(=O)NC[C@@H]1[C@@H](c2ccc(C3=CCCCC3)cc2)[C@H](CO)N1C(=O)NC(C)C | 7 | -9 | -3
CN1CCN(C(=O)C[C@H]2CC[C@@H]3[C@@H](COc4ccc(NC(=O)c5ccc(F)c(F)c5)cc4C(=O)N3C)O2)CC1 | 15 | -3 | 1
COCC#Cc1ccc2c(c1)O[C@H](CN(C)Cc1ccc(F)cc1)[C@@H](C)CN([C@@H](C)CO)S2(=O)=O | 83 | 1 | -57
COc1ccc(NC(=O)Nc2ccc3c(c2)C(=O)N([C@@H](C)CO)C[C@@H](C)[C@@H](CN(C)S(=O)(=O)c2ccc(F)cc2)OCCCC[C@H](C)O3)cc1 | 37 | 10 | -27
CN(C)C(=O)c1cccc(-c2cccc(-c3nc(C(=O)NC4CCCCC4)cc4c3[C@@H](CCO)N([S@](=O)C(C)(C)C)C4)c2)c1 | 59 | x | -87*
O=C(NCCc1ccncc1)[C@@H]1[C@@H](CO)[C@@H]2Cn3c(ccc(-c4ccncc4)c3=O)[C@@H]2N1C(=O)C1CC1 | 54 | 5 | 12
C[C@H](CO)N1C[C@H](C)[C@@H](CN(C)S(=O)(=O)c2ccccc2)OCCCC[C@H](C)Oc2ccc(NC(=O)Cc3ccccc3)cc2C1=O | x | x | -45
C[C@@H]1CN([C@H](C)CO)C(=O)c2cc(NC(=O)NC3CCCCC3)ccc2O[C@@H](C)CCCCO[C@H]1CN(C)C(=O)Nc1ccc(F)cc1 | x | 0 | -52
C[C@H]1CN([C@@H](C)CO)C(=O)c2cc(/C=C/c3ccccc3)cnc2O[C@H]1CN(C)S(=O)(=O)c1ccccc1F | 41 | -4 | -41
C/C=C/c1cnc2c(c1)C(=O)N([C@H](C)CO)C[C@@H](C)[C@@H](CN(C)C(=O)Cc1ccccc1)O2 | 11 | 3 | 9
COc1ccc2c3c(n(C)c2c1)[C@@H](CO)NCC31CCN(CC2CCCCC2)CC1 | x | -1 | -82*
COc1ccc(S(=O)(=O)N(C)C[C@H]2OCCCC[C@H](C)Oc3ccc(NS(=O)(=O)c4ccc(Cl)cc4)cc3C(=O)N([C@H](C)CO)C[C@@H]2C)cc1 | x | 2 | -87*
COc1ccc(NC(=O)Nc2ccc3c(c2)C(=O)N([C@@H](C)CO)C[C@H](C)[C@H](CN(C)S(=O)(=O)c2ccc(F)cc2)OCCCC[C@@H](C)O3)cc1 | 60 | 5 | -85*
C/C=C/c1ccc2c(c1)O[C@@H](CN(C)Cc1ccccc1)[C@@H](C)CN([C@@H](C)CO)S2(=O)=O | 37 | 1 | -17
